Sampled rows, rich in hits. Any-hit rate of the full collection: about 3.5%.
GPR151 activ: activates the human receptor GPR151. activation, % at 11.2 µM. 650,000 compounds, 1% hits. PathHunter beta-arrestin GPR151 cells, luminescence. AID 1508602. Q8TDV0; in the data active = activation above about 4.9%
FBW7 act: activators of human E3 ligase FBW7; 650,000 compounds, 0.13% hits; Q969H0; normalized activity (activation), % at 26.1 µM; AID 1259310; AlphaScreen FBW7–phospho-cyclin E peptide binding, activator screen; in the data active = normalized activity above about 1.9%;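 also: purified mutant Fbw7 with reduced substrate affinity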
TEAD-YAP block: TEAD-YAP interaction inhibition; HEK-TIYL cells, TEAD-Gal4/YAP UAS-luciferase luminescence; inhibition, % at 9.12 µM; 640,000 compounds, 1.4% hits; AID 1259422; in the data active = inhibition above about 32%
MITF inh: inhibitors of human MITF; AlphaScreen MITF homodimerization, bead proximity signal; inhibition, % at 2.6 µM; 650,000 compounds, 0.91% hits; AID 1259374; O75030; in the data active = inhibition above about 50%
Target sequence (O75030 whole entry, looked up): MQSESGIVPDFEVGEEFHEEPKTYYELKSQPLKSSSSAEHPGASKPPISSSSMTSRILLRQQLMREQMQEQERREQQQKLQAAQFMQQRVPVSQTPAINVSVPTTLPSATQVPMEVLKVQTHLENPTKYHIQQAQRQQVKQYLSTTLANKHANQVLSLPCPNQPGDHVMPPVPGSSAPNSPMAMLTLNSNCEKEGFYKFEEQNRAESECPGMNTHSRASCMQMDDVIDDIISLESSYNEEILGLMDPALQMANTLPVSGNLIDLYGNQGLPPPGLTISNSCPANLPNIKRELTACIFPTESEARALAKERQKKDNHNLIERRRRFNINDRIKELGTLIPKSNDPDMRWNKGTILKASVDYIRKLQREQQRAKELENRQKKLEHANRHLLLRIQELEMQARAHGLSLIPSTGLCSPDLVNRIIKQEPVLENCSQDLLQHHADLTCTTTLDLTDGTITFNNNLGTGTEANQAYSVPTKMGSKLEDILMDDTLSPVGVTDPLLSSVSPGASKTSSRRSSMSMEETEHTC
GPR151 confirm: confirmation of human GPR151 activators; shares compounds with GPR151 activ; GPR151 PathHunter beta-arrestin cells, luminescence, 90 min; % of EA-reagent control over plate median; activation, % at 11.2 µM; 6,700 tested, under 10 active;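 active = mean percent activation across replicates above the confirmation screen cutoff of 4.91%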
GPR119 counter: activates human GPR119 in a GPR151 counter-screen | GPR119 PathHunter beta-arrestin cells, luminescence, 90 min; 0 = compound-well median, 100 = enzyme-acceptor control | shares compounds with GPR151 activ | activation, % at 11.2 µM | AID 1508611 | 6,700 compounds, 0.3% hits;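 active = mean percent activation in the counterscreen above 29.09%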;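 also: counterscreen on off-target GPR119 to flag nonselective hits from the GPR151 activator screen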
Large screens that a line does not name were inactive (follow-up assays come after a bar, where shown); ! = a repeat was not active.

COc1cc(Br)cc(/C=N\NC(=O)c2ccc(Br)cc2)c1O	none
COc1ccccc1Cc1nc2cc(C)c(C)cc2[nH]c1=O	none
CC1(C)Cc2ccccc2C2=C(C(=O)N3CCCCCC3)C(=O)C(=O)N21	none
O=C1Nc2ccccc2OC1(O)C(F)(F)F (stereo not drawn)	none
Cc1ccccc1NC(=O)CN(c1ccc(Cl)cc1C)S(C)(=O)=O	GPR151 activ 5.3 | GPR151 confirm inactive | GPR119 counter inactive
CC(C)N(C(=O)Cn1c(SCC(=O)N2CCCC2)nc2ccccc21)C(C)C	GPR151 activ 7.9 | GPR151 confirm inactive | GPR119 counter inactive
CCCCN(Cc1ccccc1)c1ncnc(N)c1[N+](=O)[O-]	none
COc1ccc2c(=O)c(-c3ccc4c(c3)OCCCO4)coc2c1	none
Nc1nc(NCCc2ccc(O)cc2)cc(-c2ccc(C(=O)NC3CC3)cc2)n1	GPR151 activ 6.8 | GPR151 confirm inactive | GPR119 counter inactive
CC(C)NCC(O)COc1cccc2ccccc12 (stereo not drawn)	GPR151 activ 5.5! | GPR151 confirm inactive | GPR119 counter inactive
O=C(Nc1ccccc1)NC1c2ccccc2Oc2ccccc21	GPR151 activ 6.6 | GPR151 confirm inactive | GPR119 counter inactive
O=C1N[C@@H](Cc2ccc(O)cc2)C(=O)N2CCN(C(=O)c3cc(F)ccc3F)C[C@H]12	GPR151 activ 5.7 | GPR151 confirm inactive | GPR119 counter inactive
COc1ccc(C)cc1NC(=O)c1sc2nc3n(c(=O)c2c1C)CCCC3	none
CC(C)CNC(=O)c1cn(C2CCCCC2)cc(C(=O)NCCCn2ccnc2)c1=O	none
CCN1CCN(C(c2ccc3ncccc3c2)c2nnnn2C(C)(C)C)CC1 (stereo not drawn)	none
O=c1cc(-c2ccc(O)cc2)oc2cc(O[C@@H]3O[C@H](CO)[C@@H](O)[C@H](O)[C@H]3O[C@@H]3OC[C@](O)(CO)[C@H]3O)cc(O)c12	GPR151 activ 8.2 | GPR151 confirm inactive | GPR119 counter inactive
O=[N+]([O-])c1ccc(/C=N/NC(=S)NCCc2ccccc2)o1	none
COCCN1CCCc2ccc(NS(=O)(=O)c3cc(C)ccc3C)cc21	GPR151 activ 5.2 | GPR151 confirm inactive | GPR119 counter inactive
O=S(=O)(Nc1ccc2c(c1)OCO2)c1ccc(Oc2ccc(Br)cc2)cc1	none
NC(=O)c1nsc(C(=O)N(CC(=O)NCc2ccc(F)cc2)c2ccccc2)c1N	none
COc1ccc(CNc2ccc3ncc(-c4ccc(OC)cc4)n3n2)cc1	GPR151 activ 5.5 | GPR151 confirm inactive | GPR119 counter inactive
Cc1nnc(NC(C)c2ccccc2)[nH]c1=O (stereo not drawn)	GPR151 activ 5.5 | GPR151 confirm inactive | GPR119 counter inactive
CO/C(=N\S(=O)(=O)c1ccc(Cl)cc1)c1ccccc1	GPR151 activ 5.9 | GPR151 confirm inactive | GPR119 counter inactive
CC1=C(C(=O)N2CCOCC2)C(c2ccc(O)cc2)NC(=S)N1 (stereo not drawn)	GPR151 activ 8.8 | GPR151 confirm inactive | GPR119 counter inactive
CC(NC(=O)/C=C/c1ccco1)c1ccccc1 (stereo not drawn)	GPR151 activ 5.1 | GPR151 confirm inactive | GPR119 counter inactive
CC[C@@H]1NC(=O)[C@H]2CN(C(=O)c3cccc(Cl)c3)CCN2C1=O	GPR151 activ 12.7 | GPR151 confirm inactive | GPR119 counter inactive
Cc1cc(Cl)cc(Br)c1OCCOCCN1CCOCC1	none
O=C1CCCCc2sccc2N1	GPR151 activ 6.4 | GPR151 confirm inactive | GPR119 counter inactive
Cc1ccc(S(=O)(=O)Cc2nc3ccccc3s2)cc1	none
NC(=O)/C(=C/c1cccc([N+](=O)[O-])c1)NC(=O)c1ccco1	GPR151 activ 6.8 | GPR151 confirm inactive | GPR119 counter inactive
COc1ccc(-c2cc(N3CCCN(C)CC3)ncn2)cc1	none
Cc1ccc(C)c(S(=O)(=O)NC(C)C(=O)Nc2ccc(Cl)c(Cl)c2)c1 (stereo not drawn)	GPR151 activ 5.9 | GPR151 confirm inactive | GPR119 counter inactive
Nc1c(Br)cc(Br)cc1CNC1CCC(O)CC1 (stereo not drawn)	GPR151 activ 5.7! | GPR151 confirm inactive | GPR119 counter inactive
COCC(=O)Nc1nc2ccc(OC)cc2s1	GPR151 activ 8.6 | GPR151 confirm inactive | GPR119 counter inactive
O=C(NCCO)/C(=C\c1cccc([N+](=O)[O-])c1)NC(=O)c1ccccc1	GPR151 activ 11.5 | GPR151 confirm inactive | GPR119 counter inactive
COc1cc(C(=O)N2CCN(C3CCCC3)CC2)cc(OC)c1OC	none
Cc1ccc(OCCn2cncn2)c([N+](=O)[O-])c1	none
CN(C)C(=O)CN1CCN(c2nc3nonc3nc2N2CCCCCC2)CC1	GPR151 activ 4.9 | GPR151 confirm inactive | GPR119 counter inactive
Cc1ccc2nc(Nc3ccccc3Br)c3nncn3c2c1	none
Cc1cn2c3c(=O)n(CC(C)C)c(=O)n(C)c3nc2n1C	GPR151 activ 5.6 | GPR151 confirm inactive | GPR119 counter inactive
Nc1cc(=O)[nH]c(SCc2ccccc2CSc2nc(N)cc(=O)[nH]2)n1	none
CCOC(=O)N1CCN(C(=O)CNC(=O)c2nn(-c3ccc(OC)cc3OC)c(=O)c3ccccc23)CC1	GPR151 activ 5.3 | GPR151 confirm inactive | GPR119 counter inactive
CCNC(=O)C1CC(=O)N(c2ccc(C)cc2)C1 (stereo not drawn)	none
CCc1nnc(NS(=O)(=O)c2ccc(NC(=O)c3ccccc3)cc2)s1	none
C=CCn1c(Cl)c(/C=N/NC(N)=O)s/c1=N\S(=O)(=O)c1cccs1	none
OC(c1cccnc1)c1ccc2c(c1)CN(Cc1cccc(Cl)c1)CCO2 (stereo not drawn)	GPR151 activ 41 | GPR151 confirm inactive | GPR119 counter inactive
COc1ccccc1NCC(=O)N/N=C/c1cc(Br)ccc1O	GPR151 activ 9.8 | GPR151 confirm inactive | GPR119 counter inactive
Cc1ccc(C(=O)N/C(=C/c2ccco2)C(=O)Nc2ccc(C)cc2C)cc1	GPR151 activ 5.1 | GPR151 confirm inactive | GPR119 counter inactive
O=C(CNC(=O)C1CCCCC1)NNC(=O)c1ccccc1Br	GPR151 activ 5.8 | GPR151 confirm inactive | GPR119 counter inactive
N#CC1=C(N)N(N2CCOCC2)C2=C(C(=O)CC(c3ccccc3)C2)C1c1ccc(F)cc1 (stereo not drawn)	none
CCNC(=O)CCC/C=C\C[C@@H]1[C@@H](CC[C@@H](O)CCc2ccccc2)[C@H](O)C[C@@H]1O	none (no result: FBW7 act, TEAD-YAP block)
CC(=O)Nc1ccc(OCC(=O)NC(Cc2ccccc2)C(C)=O)cc1 (stereo not drawn)	none
Cc1ccc(NC(=O)c2cnccn2)c(Br)c1	GPR151 activ 6.4 | GPR151 confirm inactive | GPR119 counter inactive
O=C(O)c1ccccc1C(=O)NCc1ccc2[nH]c3c(c2c1)CCCC3	none
Cn1c(=O)c2c(ncn2CC(O)CN2C(=O)c3ccccc3S2(=O)=O)n(C)c1=O (stereo not drawn)	GPR151 activ 6.0 | GPR151 confirm inactive | GPR119 counter inactive
COc1ccc(/C=C2/c3ccccc3-c3nc4ccccc4cc32)cc1OC	none
CC(C)(O)c1ccccc1CC[C@@H](SCC1(CC(=O)O)CC1)c1cccc(/C=C/c2ccc3ccc(Cl)cc3n2)c1	GPR151 activ 6.7! | GPR151 confirm inactive | GPR119 counter inactive

High-throughput results deposited in PubChem by The Scripps Research Institute Molecular Screening Center.
